Data published in the OligoGym collection.

molecular target: ZNF836; assay: pooled miR-30 sensor sort-seq; sequence = guide strand; details: shRNA
Further: reference of the scale not given here.

Sequence | sensor-assay potency score (higher = more potent)
TTGTTTTAAGACTCTCTGCAGT | -0.237
TAACTTTGACTAAAGGACTTGC | 0.219
TTTGTTTCCACTATGAACTGTC | 1.2
TTTCTCTGTAGTATGTACCATC | -0.51
TTTTGTCTGAAGATCTTGCCAC | 0.166
TTGAACGCTGAGTATAGGCTTT | 0.0637
TTCAGTTTGAAATTTCTGCAGT | 0.363
TAGGAGAACATCTAAAGGCTTT | 0.15
TTGACTGAAGACCTTGTCGCAT | -0.213
TAAGACTTGAAGACACTCTAAA | -0.52

molecular target: ZNFX1; assay: as above; details: shRNA

Sequence | sensor-assay potency score (higher = more potent)
TTTCTCTTCTAAGACATGCATC | -0.81
TTGAATAATAGCCAGTTCCCTT | -1.02
TAGACCTCTACTGCTATGCTAT | -0.477
TTTGTCCACAACATGGACCCTG | -0.317
TAATTTGCCAAACAGACTCGTT | -0.716
TTCAATCTCTTCTAGCCGCTGT | 0.737
TTCTCTGCTATCTTGTAGCGGG | -0.426
TACAACTGTAGCCAGAGCCTAT | -0.979
TTGGTCTCTAGCTTCGTCGCTG | 0.295
TTTATTATGAGAGTTAGTCTGC | 0.368
TAACACACAACCAAGATGGGGA | 0.323
TTGTCCACAACATGGACCCTGA | -0.839

molecular target: ZNRF2; assay: as above; details: shRNA

Sequence | sensor-assay potency score (higher = more potent)
TTAAACACATTACAAGATGCAA | -0.454
TTACTTCAAACCATTCATCTAT | 0.146
TTGTTAAACACATTACAAGATG | -1.34
ATAGACAAGGCAGTCGTGCTAT | 0.0716
TAAACACATTACAAGATGCAAA | -1.15
TTATGATATATGCATAGACAAG | -1.91
TTTATCAGTATTACCTATGTAG | 0.361
TCGTGCTATAGTATCTCCCTGC | 0.0677
TGCATAGACAAGGCAGTCGTGC | -0.863
TTGTCAAGACAAGAAAACCTAT | -0.902
TACTTCAAACCATTCATCTATG | -0.758

molecular target: ZSCAN21; assay: as above; details: shRNA

Sequence | sensor-assay potency score (higher = more potent)
TTAACTAGACTGGATACACGTC | -0.514
TAATGTTTCTTCCTTAACTAGA | -0.759
TAGGAACTGATTCTCTACCTTT | 0.143
ATATATAACGTCTCTCTCCTGG | 0.19
TAAAACAACGACAACAACAGGA | 0.555
TTTCTCTTCTTTCTCCTCGACT | -0.944
TGGATCTTGAGCGAACTCCTGC | -0.804
